Measured values as given in PubChem BioAssay (NCI).
Values joined by “and” are separate entries in the source; they are usually repeats but may differ in a detail not shown here. Equal values may be shown once. About 83,000 compounds went through this panel and 20% of them were active in at least one assay; those are over-represented in the sample as a whole.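 Results are percent growth after 48 hours of single-concentration exposure. 100 means growth as in untreated cells, lower positive values show inhibition; negative values down to -100 show cell death.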 Unmarked numbers belong to inactive results. Active and inactive are the calls of the source. Rule for the calls: active = growth percent below 10; inactive = the rest.

Test system: MDA-MB-468 breast
Assay: NCI-60 one-dose screen, 48 h (100 = growth as untreated, 0 = no growth, -100 = all killed)
Settings: 10 µM unless noted

Row | Structure (SMILES) | growth
1 | O=C(Nc1ccc(I)cc1F)c1cc(Br)ccc1O | -2.63% (active)
2 | O=C(N/N=C/C[C@@H]1[C@@H](/C=C/[C@@H](O)COc2cccc(Cl)c2)[C@H](O)C[C@@H]1O)c1ccncc1 | 97.9%
3 | COc1cc2nc(N3CCC[C@H](NC4=CC(=O)c5ccccc5C4=O)C3)nc(N)c2cc1OC | -55.9% (active)
4 | N=C(N)c1ccc(OCCSCCOc2ccc(C(=N)N)cc2)cc1 | 40.1%
5 | O=C(N/N=C/[C@H](O)[C@H](O)[C@H](O)CO)c1ccc(NC(=O)c2cccnc2)cc1 | 113%
6 | N#C/C(=N\Nc1ccc(Cl)cc1)C(=O)C1CC1 | 27.1%
7 | O=C(CN1CCOCC1)N1CCOCC1 | 108% and 116%
8 | COc1cc(C2CC(c3ccc(Nc4nc(NCCO)nc(N5CCOCC5)n4)cc3)=NN2c2cc(Cl)cc(Cl)c2)cc(OC)c1OC (centres undefined) | 64%
9 | COc1ccccc1S(=O)(=O)Nc1ccc2c3c(cc(CCC(=O)NCCCCNc4cccc5c4C(=O)N(C4CCC(=O)NC4=O)C5=O)cc13)C(=O)N2C (centres undefined) | -35.5% (active)
10 | CC1(C)NCCC[C@]2(C)[C@H]3CC(=O)[C@H]4[C@@H]5C[C@](C)(CO)CC[C@]5(C)CC[C@@]4(C)[C@]3(C)CC[C@@H]12 | 86.9%
11 | CC(=O)Oc1ccc(C23c4ccccc4C2(OC(C)=O)c2cc(OC(C)=O)ccc23)cc1 (centres undefined) | 14.8%
12 | N#Cc1ncc(-c2ccc(F)c(F)c2F)c(NC2CCCCCC2)n1 | 86.1%
13 | Cc1cc2nc3ccc(=[N+](C)C)cc-3sc2cc1N | -13.4% (active) and -40.6% (active)
14 | CC1=CC(=O)C2=C(C)CC(OC(=O)CCc3ccccc3)[C@@H]3[C@H](OC(=O)[C@@H]3C)[C@@H]12 (some centres undefined) | 79.4%
15 | O=C(O)c1cccc(N/C=C/C(=O)c2cc3cc(Br)ccc3oc2=O)c1 | 96.1%
16 | COc1cc(OCc2cccc(-c3ccc(C(O)c4nccs4)cc3)c2C)cc(OC)c1C=O (centres undefined) | -36.5% (active)
17 | CCCCCCCC[C@@H]1N[C@@H](C(=O)OC)Cc2c1[nH]c1ccccc21 | 94.3%
18 | COc1ccc2nc(Cl)c(/C=C3\CC(c4ccccc4)=NN(c4ccccc4)C3=O)cc2c1 | 74.9%
19 | CC(C)=CCC[C@](C)(O)[C@H]1CC[C@]2(C)[C@@H]1CC[C@@H]1[C@@]3(C)CC[C@H](OC(=O)CCC(=O)O)C(C)(C)[C@@H]3CC[C@]12C | 30.5% [100 µM]
20 | COc1cc(C(=O)/C(C)=C/c2c[nH]c3ccccc23)cc(OC)c1OC | 11.4%
21 | NS(=O)(=O)c1ccc(NCC(=O)Nc2ccc(-c3nc4ccccc4s3)cc2)cc1 | 4.26% (active)
22 | CCOC(=O)c1nnn(-c2no[n+]([O-])c2-c2ccc(OC)cc2)c1COc1cccc2cccnc12 | 33.6%
23 | COC(=O)C(C)NC1=C(Cl)C(=O)C(NC(C)C(=O)OC)=C(Cl)C1=O (centres undefined) | 63.6%
24 | COc1cc2c(c(OC)c1OC)CCC(c1cccc(C(=O)Nc3cccc(Cl)c3)c1)O2 (centres undefined) | 77.4%
